Assay outcomes from PubChem BioAssay.
The list is not random: actives were taken first. Their share in the collection is about 2.4%.
Platelet DG rel = modulates dense granule release in human platelets. inhibition, %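 (compounds screened at 7.5 µM in platelet-rich plasma)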. 0.22% of 300,000 active. human platelet-rich plasma, SFLLRN dense granule ATP release, luminescence;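 active = mean replicate score, as percent of positive control, at or above 50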
SENP8 block-1 = SENP8 (human) protease inhibition. Q96LD8. recombinant SENP8, Nedd8 substrate fluorescence. inhibition, % at 20 µM. AID 602440. 0.64% of 360,000 active; in the data active = inhibition mostly above about 40%, no sharp cut-off; inactive = mostly below about 27%
SENP8 block-2 = blocks the human protease SENP8. purified SENP8, Z-RLRGG-aminoluciferin cleavage, luminescence. 1.2% of 330,000 active. AID 2540. inhibition, % at 10 µM; in the data active = inhibition above about 50%
SENP6 inh = inhibitors of human SENP6 protease; Q9GZR1; Recombinant SENP6 catalytic domain, aminoluciferin luminescence; inhibition, % at 10 µM; 1.8% of 330,000 active; AID 2599;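 active = inhibition above about 50% at the single tested dose, limit read from the data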
Target sequence (Q9GZR1 628-1112 limits assumed): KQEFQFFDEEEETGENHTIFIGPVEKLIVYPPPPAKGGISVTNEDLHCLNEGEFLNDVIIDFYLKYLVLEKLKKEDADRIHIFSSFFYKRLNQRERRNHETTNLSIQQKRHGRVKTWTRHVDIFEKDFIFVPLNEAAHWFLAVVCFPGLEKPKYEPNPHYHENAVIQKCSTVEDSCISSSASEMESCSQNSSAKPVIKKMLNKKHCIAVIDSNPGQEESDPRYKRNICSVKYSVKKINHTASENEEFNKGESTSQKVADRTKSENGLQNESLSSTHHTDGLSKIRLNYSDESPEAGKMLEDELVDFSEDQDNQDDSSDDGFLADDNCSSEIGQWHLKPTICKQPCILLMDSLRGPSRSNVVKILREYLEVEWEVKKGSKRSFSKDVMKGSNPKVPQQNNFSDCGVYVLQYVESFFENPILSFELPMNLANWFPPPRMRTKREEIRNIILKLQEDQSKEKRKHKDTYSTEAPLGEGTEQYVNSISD
SENP7 block = blocks the human protease SENP7; Q9BQF6; recombinant SENP7, Z-RLRGG-aminoluciferin luminescence, 40 min; inhibition, % at 5 µM; 1.5% of 330,000 active; AID 434973;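 active = inhibition above about 50% at the single test dose, limit read from the data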
SENP8 conf = SENP8 (human) inhibition, single concentration confirmation. shares compounds with SENP8 block-1. purified SENP8, Nedd8-AMC/pro-Nedd8 cleavage fluorescence, 30 min. inhibition, % at 25 µM. 15% of 1,400 active. AID 624319; in the data active = inhibition mostly above about 39%, no sharp cut-off; inactive = mostly below about 34%
Hits are given with their value.

For CC1(C)Cc2cccc(OCC(=O)OCC(=O)Nc3cccc(S(N)(=O)=O)c3)c2O1 the results were Platelet DG rel inactive, SENP8 block-1 40, SENP8 block-2 inactive, SENP6 inh inactive, SENP7 block inactive and SENP8 conf inactive.
`CC1(C)C=C2C(=NN(c3ccccc3)C(N)=C2C#N)CO1` gave Platelet DG rel inactive, SENP8 block-1 54, SENP8 block-2 inactive, SENP6 inh inactive, SENP7 block inactive and SENP8 conf 97.
C[C@@H]1CN(C(=O)c2nc3ccc(Cl)cn3c2CN2CCc3sccc3C2)C[C@H](C)O1 was read as Platelet DG rel inactive, SENP8 block-1 43, SENP8 block-2 inactive, SENP6 inh inactive, SENP7 block inactive and SENP8 conf inactive.
c1ccc2c(c1)Nc1cc3ccccc3cc1S2 was read as Platelet DG rel inactive, SENP8 block-1 inactive, SENP8 block-2 inactive, SENP6 inh inactive and SENP7 block inactive.
Screening CCOC(=O)c1sc(NNC(=O)c2ccc(C)cc2)nc1C returned Platelet DG rel inactive, SENP8 block-1 inactive, SENP8 block-2 inactive, SENP6 inh inactive and SENP7 block inactive.
`O=C(COC(=O)CNC(=O)c1ccc(Cl)cc1Cl)NCc1ccco1` gave SENP8 block-1 inactive, SENP8 block-2 inactive, SENP6 inh inactive and SENP7 block inactive.
For CC1=NN(c2ccc(C)c(C)c2)C(=O)C1C(c1cccc(O)c1)C1C(=O)N(c2ccc(C)c(C)c2)N=C1C (configuration not stated) the results were Platelet DG rel inactive, SENP8 block-1 80.9, SENP8 block-2 inactive, SENP6 inh inactive, SENP7 block inactive and SENP8 conf 51.9.
`CC1=NN(c2ccccc2)C(=O)C1C=Nc1ccc(N(C)C)cc1` (configuration not stated) gave Platelet DG rel inactive, SENP8 block-1 16.6, SENP8 block-2 inactive, SENP6 inh inactive, SENP7 block inactive and SENP8 conf inactive.
Cc1cc(=O)n(-c2ccc(O)cc2)[nH]1 was read as Platelet DG rel inactive, SENP8 block-1 79, SENP8 block-2 inactive, SENP6 inh inactive, SENP7 block inactive and SENP8 conf 38.
c1ccc(CCc2ccccc2-c2nc(-c3ccccn3)no2)cc1 was read as Platelet DG rel inactive, SENP8 block-1 inactive, SENP8 block-2 inactive, SENP6 inh inactive and SENP7 block inactive.
O=C(Nc1cccc([N+](=O)[O-])c1)c1ccc(CSc2ccccc2)cc1 was read as Platelet DG rel inactive, SENP8 block-1 inactive, SENP8 block-2 inactive, SENP6 inh inactive and SENP7 block inactive.
`COc1cccc2cc(-c3n[nH]c(=S)n3C)oc12` gave Platelet DG rel inactive, SENP8 block-1 inactive, SENP8 block-2 inactive, SENP6 inh inactive and SENP7 block inactive.
`CC(=O)NC(c1ccccc1)c1cc(Cl)c2cccnc2c1O` (configuration not stated) gave Platelet DG rel inactive, SENP8 block-1 inactive, SENP8 block-2 inactive, SENP6 inh inactive and SENP7 block inactive.
`O=c1[nH]c(-c2ccncc2)nc2ccccc12` gave Platelet DG rel inactive, SENP8 block-1 inactive, SENP8 block-2 inactive, SENP6 inh inactive and SENP7 block inactive.
O=[N+]([O-])c1cc(-c2n[nH]c(-c3ccccc3)n2)cc([N+](=O)[O-])c1 was read as Platelet DG rel inactive, SENP8 block-1 inactive, SENP8 block-2 inactive, SENP6 inh inactive and SENP7 block inactive.
Screening CCCCOc1cccc2c(=O)n(CC(=O)Nc3ccc4c(c3)OCCO4)ccc12 returned SENP8 block-1 inactive.
For Cc1[nH]n(-c2ccc([N+](=O)[O-])cc2)c(=O)c1C=NCCc1c(C)[nH]c2ccccc12 the results were Platelet DG rel inactive, SENP8 block-1 42, SENP8 block-2 inactive, SENP6 inh inactive, SENP7 block inactive and SENP8 conf inactive.
Screening COC(=O)[C@@H](N)Cc1ccc(O)cc1 returned Platelet DG rel inactive, SENP8 block-2 inactive, SENP6 inh inactive and SENP7 block inactive.
`CCNC(=O)NC(=O)C(C)Sc1nc2ccccc2n1CC(C)C` (configuration not stated) gave Platelet DG rel inactive, SENP8 block-1 42.2, SENP8 block-2 inactive, SENP6 inh inactive, SENP7 block inactive and SENP8 conf inactive.
Screening Cc1nc2c(O)c3c(c(O)c2nc1C)C1C=CC3CC1 returned SENP8 block-1 42 and SENP8 conf inactive.
For COc1cccc(OCCNc2cc(N3CCCCC3)ccc2[N+](=O)[O-])c1 the results were Platelet DG rel inactive, SENP8 block-1 60, SENP8 block-2 inactive, SENP6 inh inactive, SENP7 block inactive and SENP8 conf inactive.
Screening O=C(N/N=C\c1cc2c(cc1Cl)OCO2)c1cccs1 returned Platelet DG rel inactive, SENP8 block-1 inactive, SENP8 block-2 inactive, SENP6 inh inactive and SENP7 block inactive.
Screening COc1ccc(OC)c(NC(=O)Nc2ccc3c(c2)CCC3)c1 returned Platelet DG rel inactive, SENP8 block-1 inactive, SENP8 block-2 inactive, SENP6 inh inactive and SENP7 block inactive.
`O=C(Nc1cccc(-c2ccc(N3CCCCC3)nn2)c1)C(F)(F)F` gave Platelet DG rel inactive, SENP8 block-1 inactive, SENP8 block-2 inactive, SENP6 inh inactive and SENP7 block inactive.
Cc1ccc2nc(N/C(=N/S(=O)(=O)c3cccs3)c3ccccc3Cl)sc2c1 was read as Platelet DG rel inactive, SENP8 block-1 inactive, SENP8 block-2 inactive, SENP6 inh inactive and SENP7 block inactive.
For O=C(NCCN1CCOCC1)c1ccc([N+](=O)[O-])cc1[N+](=O)[O-] the results were Platelet DG rel inactive, SENP8 block-1 46, SENP8 block-2 inactive, SENP6 inh inactive, SENP7 block inactive and SENP8 conf inactive.
`Cc1ccc(C2NNC(=O)C2NC(=O)c2ccccc2)cc1` (configuration not stated) gave Platelet DG rel inactive, SENP8 block-1 64, SENP8 block-2 inactive, SENP6 inh inactive, SENP7 block inactive and SENP8 conf inactive.
For C=CCc1cccc2cc(C(=O)Nc3ccc(CC(=O)O)cc3)c(=O)oc12 the results were Platelet DG rel inactive, SENP8 block-1 inactive, SENP8 block-2 inactive, SENP6 inh inactive and SENP7 block inactive.
Screening CCOc1ccc(S(=O)(=O)N2CCC(C(=O)NCCN3CCOCC3)CC2)cc1C returned Platelet DG rel inactive, SENP8 block-1 inactive, SENP8 block-2 inactive, SENP6 inh inactive and SENP7 block inactive.
Screening Cc1ccc(-n2nnc(-c3cccnc3)n2)cc1 returned Platelet DG rel inactive, SENP8 block-1 inactive, SENP8 block-2 inactive, SENP6 inh inactive and SENP7 block inactive.
CCN(CC(=O)NC(C)(C)C)Cc1nc2c(Br)cc(Br)cc2c(=O)[nH]1 was read as Platelet DG rel inactive, SENP8 block-1 41.4, SENP8 block-2 inactive, SENP6 inh inactive, SENP7 block inactive and SENP8 conf inactive.
Screening CCCc1cc(=O)[nH]c(SCC(=O)Nc2ncc(S(=O)(=O)c3ccc([N+](=O)[O-])cc3)s2)n1 returned Platelet DG rel inactive, SENP8 block-1 47, SENP8 block-2 inactive, SENP6 inh inactive, SENP7 block inactive and SENP8 conf inactive.
